Assay results from PubChem BioAssay (EPA / NIEHS).
Results filed as inconclusive are left out. The source made the active and inactive calls. Rule for the calls: active = hit-call score of the fitted dose curve at least 0.9, where 1 is the maximum; inconclusive = response in the unintended direction; inactive = score below 0.9. Where a SMILES comes first, the peptide text is derived from it. [ ]: non-standard residue; d: D form. pGlu = O=C1CC[C@@H](C(=O)O)N1; Thz = O=C(O)[C@@H]1CSCN1

molecular target: Cellular tumor antigen p53 (Homo sapiens) (UniProt P04637); assay: TOX21_p53_BLA_p3_ratio: Tox21 HCT-116 p53 Agonism Beta-lactamase Assay, Ratio, Phase 3 (AID 2283596)
Procedure, shortened: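 HCT116 p53-bla cells (4000/well) given compound in DMSO (217-fold dilution) after 5 h, incubated 16 h at 37C. CCF4-AM substrate 2 h at room temperature; 460/530 nm emission ratio, gain fitted against DMSO.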

Sequence of Cellular tumor antigen p53 (Homo sapiens) (P04637 whole entry, looked up): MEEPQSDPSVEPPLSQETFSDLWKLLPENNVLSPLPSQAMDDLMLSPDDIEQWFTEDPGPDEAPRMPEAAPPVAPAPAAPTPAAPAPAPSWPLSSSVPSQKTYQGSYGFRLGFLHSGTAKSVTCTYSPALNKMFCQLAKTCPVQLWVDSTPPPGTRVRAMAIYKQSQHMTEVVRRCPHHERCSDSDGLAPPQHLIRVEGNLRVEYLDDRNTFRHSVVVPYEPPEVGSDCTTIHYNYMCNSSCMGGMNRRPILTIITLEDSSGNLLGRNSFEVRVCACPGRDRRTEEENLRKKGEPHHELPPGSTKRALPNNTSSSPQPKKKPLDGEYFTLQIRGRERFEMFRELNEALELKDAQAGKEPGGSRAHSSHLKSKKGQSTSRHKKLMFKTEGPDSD

**Q.** For `CCOC(=O)Cc1cccc(-c2cc(CCCCCCc3ccc(O[C@H]4O[C@H](COC(C)=O)[C@@H](OC(C)=O)[C@H](OC(C)=O)[C@@H]4OC(C)=O)c(-c4cccc(CC(=O)OCC)c4)c3)ccc2O[C@H]2O[C@H](COC(C)=O)[C@@H](OC(C)=O)[C@H](OC(C)=O)[C@@H]2OC(C)=O)c1`, which outcome is on record?
**A.** The outcome was “inactive”.

**Q.** Which outcome does the source give for `O=C(O)c1ccc(OCCn2ccnc2)cc1` here?
**A.** Its outcome is “inactive”.

**Q.** Which outcome does the source give for `CCCCS` here?
**A.** Its outcome is “inactive”.

**Q.** For `N.N.O=C([O-])C1(C(=O)[O-])CCC1.[Pt+4]`, which outcome is on record?
**A.** Its outcome is “inactive”.

**Q.** Which outcome does the source give for `CCCCC(=O)O[C@]1(C(=O)CO)[C@H](C)C[C@H]2[C@@H]3CCC4=CC(=O)C=C[C@]4(C)[C@@]3(F)[C@@H](O)C[C@@]21C` here?
**A.** The outcome was “inactive”.

**Q.** Which outcome does the source give for `O=c1[nH]c2cc(C(F)(F)F)c(N3CCOCC3)cc2n(CP(=O)(O)O)c1=O` here?
**A.** Its outcome is “inactive”.

**Q.** For `CCCCC(=O)O[C@H]1CC[C@H]2[C@@H]3CCc4cc(O)ccc4[C@H]3CC[C@]12C`, which outcome is on record?
**A.** The outcome was “inactive”.

**Q.** With `CCCNC(C)C(=O)Nc1c(C)csc1C(=O)OC` (stereo not drawn) as the molecule, how does the outcome read?
**A.** The outcome was “inactive”.

**Q.** With `Nc1ccc(S(=O)(=O)Nc2ccnn2-c2ccccc2)cc1` as the molecule, how does the outcome read?
**A.** The outcome was “inactive”.

**Q.** Which outcome does the source give for `CN1CCN2c3ccccc3Cc3ccccc3C2C1` (stereo not drawn) here?
**A.** Its outcome is “inactive”.

**Q.** For `CC(=O)N[C@H]1[C@H]([C@H](O)[C@H](O)CO)OC(C(=O)O)=C[C@@H]1N=C(N)N`, which outcome is on record?
**A.** The outcome was “inactive”.

**Q.** With `OC[C@H]1O[C@@H](n2cnc3c2NC=NC[C@H]3O)C[C@@H]1O` as the molecule, how does the outcome read?
**A.** Its outcome is “inactive”.

**Q.** With `CC1=CC(=O)CC(C)(C)C1=O` as the molecule, how does the outcome read?
**A.** The outcome was “inactive”.

**Q.** For `O=C1CC[C@@H](C(=O)N2CSC[C@H]2C(=O)O)N1` ([pGlu]-[Thz]-OH), which outcome is on record?
**A.** Its outcome is “inactive”.

**Q.** For `OCc1ccccc1O`, which outcome is on record?
**A.** Its outcome is “inactive”.

**Q.** For `c1ccc2c(c1)CCc1ccccc1N2`, which outcome is on record?
**A.** The outcome was “inactive”.

**Q.** For `NS(=O)(=O)c1cc(Cl)c(Cl)c(S(N)(=O)=O)c1`, which outcome is on record?
**A.** Its outcome is “inactive”.

**Q.** Which outcome does the source give for `CCOC(=O)CC(=O)c1cc(F)c(Cl)nc1Cl` here?
**A.** Its outcome is “inactive”.

**Q.** Which outcome does the source give for `C=C(C)C(=O)OCCC[Si](Cl)(Cl)Cl` here?
**A.** Its outcome is “inactive”.

**Q.** With `COc1ccc(C(=O)c2ccc(OC)cc2O)c(O)c1` as the molecule, how does the outcome read?
**A.** Its outcome is “inactive”.

**Q.** Which outcome does the source give for `CC1CC(C)C(=O)C1=O` (stereo not drawn) here?
**A.** The outcome was “inactive”.

**Q.** For `O=C(O)c1ccccc1OP(=O)(O)O`, which outcome is on record?
**A.** Its outcome is “inactive”.

**Q.** With `COc1cc2c(c(OC)c1OC)-c1c(cc3c(c1OC)OCO3)C[C@@H](C)[C@](C)(O)C2` as the molecule, how does the outcome read?
**A.** The outcome was “inactive”.

**Q.** Which outcome does the source give for `CCCCCCCCCCCCCCCC(=O)OC[C@@H](COP(=O)([O-])OCC[N+](C)(C)C)OC(=O)CCCCCCCCCCCCCCC` here?
**A.** The outcome was “inactive”.

**Q.** For `CO[C@H]1C[C@H](O[C@H]2[C@H](C)[C@@H](O[C@@H]3O[C@H](C)C[C@H](N(C)C)[C@H]3O)[C@@H](C)C[C@]3(CO3)C(=O)[C@H](C)[C@@H](O)[C@@H](C)[C@@H](C)OC(=O)[C@@H]2C)O[C@@H](C)[C@@H]1O`, which outcome is on record?
**A.** The outcome was “inactive”.

system: not listed separately; assay: TOX21_p53_BLA_p4_viability: Viability Assessment in the Tox21 HCT-116 p53 Agonism Beta-lactamase Assay, Phase 4 (AID 2283597);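 note: hits lower the luminescence signal meaning cytotoxicity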
Procedure, shortened: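 HCT-116 p53-bla cells, 4000/well, dosed after 5 h attachment and incubated 16 h at 37 °C, 5% CO2. Viability from CellTiter-Glo ATP luminescence after 30 min at room temperature, taken after the beta-lactamase read; loss of signal indicates cytotoxicity.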

**Q.** Which outcome does the source give for `CCCOC(=O)C(C)O` (stereo not drawn) here?
**A.** The outcome was “inactive”.

**Q.** With `CC[N+](CC)(CC)CCC(O)(c1ccccc1)C1CCCCC1` (stereo not drawn) as the molecule, how does the outcome read?
**A.** Its outcome is “inactive”.

**Q.** With `COS(=O)(=O)C(F)(F)F` as the molecule, how does the outcome read?
**A.** The outcome was “inactive”.

**Q.** Which outcome does the source give for `Cc1ccccc1N1CCN(CCc2nnc3n2CCCC3)CC1` here?
**A.** The outcome was “inactive”.

**Q.** For `CC(CCc1ccccc1)NCC(O)c1ccc(O)c(C(N)=O)c1` (stereo not drawn), which outcome is on record?
**A.** Its outcome is “inactive”.

**Q.** With `C[C@@H]1O[C@@H](OC[C@H]2O[C@@H](Oc3c(-c4ccc(OCCO)c(OCCO)c4)oc4cc(OCCO)cc(O)c4c3=O)[C@H](O)[C@@H](O)[C@@H]2O)[C@H](O)[C@H](O)[C@H]1O` as the molecule, how does the outcome read?
**A.** The outcome was “inactive”.

**Q.** Which outcome does the source give for `C[C@@H](O)[C@H]1C(=O)N2C(C(=O)O)=C(S[C@@H]3CN[C@H](C(=O)N(C)C)C3)[C@H](C)[C@H]12` here?
**A.** Its outcome is “inactive”.

**Q.** Which AC50 does the source give for `Oc1ccc(C2(c3ccc(O)cc3)CC3CC2C2CCCC32)cc1` (stereo not drawn) here?
**A.** The AC50 was 55.4 µM (active).

**Q.** With `CC1CCc2c(N3CCC(O)CC3)c(F)cc3c(=O)c(C(=O)O)cn1c23` (stereo not drawn) as the molecule, how does the outcome read?
**A.** Its outcome is “inactive”.

**Q.** With `C=CCOc1ccc(CC(=O)O)cc1Cl` as the molecule, how does the outcome read?
**A.** The outcome was “inactive”.

**Q.** With `NCC[C@H](O)C(=O)N[C@@H]1C[C@H](N)[C@@H](O[C@H]2O[C@H](CN)CC[C@H]2N)[C@H](O)[C@H]1O[C@H]1O[C@H](CO)[C@@H](O)[C@H](N)[C@H]1O` as the molecule, how does the outcome read?
**A.** The outcome was “inactive”.

**Q.** Which outcome does the source give for `CCOC(=O)Cc1cccc(-c2cc(CCCCCCc3ccc(O[C@H]4O[C@H](COC(C)=O)[C@@H](OC(C)=O)[C@H](OC(C)=O)[C@@H]4OC(C)=O)c(-c4cccc(CC(=O)OCC)c4)c3)ccc2O[C@H]2O[C@H](COC(C)=O)[C@@H](OC(C)=O)[C@H](OC(C)=O)[C@@H]2OC(C)=O)c1` here?
**A.** The outcome was “inactive”.

**Q.** Which outcome does the source give for `O=C(O)c1ccc(OCCn2ccnc2)cc1` here?
**A.** The outcome was “inactive”.

**Q.** Which outcome does the source give for `CCCCC(=O)O[C@]1(C(=O)CO)[C@H](C)C[C@H]2[C@@H]3CCC4=CC(=O)C=C[C@]4(C)[C@@]3(F)[C@@H](O)C[C@@]21C` here?
**A.** Its outcome is “inactive”.

**Q.** For `O=c1[nH]c2cc(C(F)(F)F)c(N3CCOCC3)cc2n(CP(=O)(O)O)c1=O`, which outcome is on record?
**A.** The outcome was “inactive”.

**Q.** For `CCCCC(=O)O[C@H]1CC[C@H]2[C@@H]3CCc4cc(O)ccc4[C@H]3CC[C@]12C`, which outcome is on record?
**A.** The outcome was “inactive”.

**Q.** With `Nc1ccc(S(=O)(=O)Nc2ccnn2-c2ccccc2)cc1` as the molecule, how does the outcome read?
**A.** The outcome was “inactive”.

**Q.** With `CN1CCN2c3ccccc3Cc3ccccc3C2C1` (stereo not drawn) as the molecule, how does the AC50 read?
**A.** Its AC50 is 37.8 µM (active).

**Q.** With `CC(=O)N[C@H]1[C@H]([C@H](O)[C@H](O)CO)OC(C(=O)O)=C[C@@H]1N=C(N)N` as the molecule, how does the outcome read?
**A.** The outcome was “inactive”.

**Q.** With `OC[C@H]1O[C@@H](n2cnc3c2NC=NC[C@H]3O)C[C@@H]1O` as the molecule, how does the outcome read?
**A.** The outcome was “inactive”.

**Q.** Which outcome does the source give for `CC1=CC(=O)CC(C)(C)C1=O` here?
**A.** Its outcome is “inactive”.

**Q.** For `c1ccc2c(c1)CCc1ccccc1N2`, which outcome is on record?
**A.** The outcome was “inactive”.

**Q.** With `CCOC(=O)CC(=O)c1cc(F)c(Cl)nc1Cl` as the molecule, how does the outcome read?
**A.** Its outcome is “inactive”.

**Q.** With `C=C(C)C(=O)OCCC[Si](Cl)(Cl)Cl` as the molecule, how does the outcome read?
**A.** The outcome was “inactive”.

**Q.** Which outcome does the source give for `COc1ccc(C(=O)c2ccc(OC)cc2O)c(O)c1` here?
**A.** The outcome was “inactive”.

**Q.** Which outcome does the source give for `O=C(O)c1ccccc1OP(=O)(O)O` here?
**A.** The outcome was “inactive”.

**Q.** With `COc1cc2c(c(OC)c1OC)-c1c(cc3c(c1OC)OCO3)C[C@@H](C)[C@](C)(O)C2` as the molecule, how does the outcome read?
**A.** Its outcome is “inactive”.

**Q.** For `CCCCCCCCCCCCCCCC(=O)OC[C@@H](COP(=O)([O-])OCC[N+](C)(C)C)OC(=O)CCCCCCCCCCCCCCC`, which outcome is on record?
**A.** The outcome was “inactive”.
